NS1 function inh = qHTS Assay for Inhibitors of Influenza NS1 Protein Function; Potency, µM (doses to about 46.1 µM), for inactives: top-dose activity, positive = more growth; 270,000 compounds, 0.4% hits; AID 2326, 2010; calls by dose curve; also: actives are rising curves; nearly all actives have a fitted effect of over 50% in size
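Recovery from NS1-induced slow growth read by OD600 in budding yeast switched to galactose assay medium (pH 6.0, -URA) at 1:100 dilution. Compound 23 nl per well; the matching strain lacking NS1 serves as control.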
Pf growth 96h = Primary qHTS for delayed death inhibitors of the malarial parasite plastid, 96 hour incubation | P. falciparum luciferase reporter growth, 96 h | Potency, µM (titrated, usually from 28.7 µM), without a hit: top-dose activity change, negative = inhibition, usual class: inhibitors | 320,000 compounds, 6.9% hits | AID 504834, 2011; also: % is scaled to controls: 0 for no effect and ±100 for the full control effect
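Infected RBCs, 2% Hct / 0.05% parasitemia final; luciferase-reporter P. falciparum; cpd 96 h, 37 C, 5% CO2; luciferase detection reagent; luminescence.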
Sm TGR inh = qHTS Assay for the Inhibitors of Schistosoma Mansoni Peroxiredoxins; purified TGR, DTNB reduction, TNB absorbance 405 nm; AID 485364, 2010; Schistosoma mansoni thioredoxin glutathione reductase (TGR), Q962Y6; Potency, µM (series often up to 114 µM), without a hit: at the highest dose activity change, negative = inhibition, usual class: inhibitors; 360,000 compounds, 3% hits; also: % is scaled to controls: 0 for no effect and ±100 for the full control effect; nearly all actives have a fitted effect of over 60% in size
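Kinetic colorimetric format: TGR-catalysed, NADPH-driven DTNB reduction monitored via TNB absorbance. Enzyme dispensed at 20 nM; compound exposure 15 min at room temperature before reaction start.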
AMA1 RON2 block = qHTS for Inhibitors of AMA1-RON; Towards Development of Antimalarial Drug Lead: Primary Screen; Plasmodium falciparum AMA1 (3D7) - RON2 peptide interaction; AlphaScreen AMA1-biotinylated RON2 peptide binding; Potency, µM (titrated, usually from 58.2 µM), without a hit: at the top dose activity change, negative = inhibition, hits mostly inhibitors; 360,000 compounds, 0.2% hits; AID 720542, 2013;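 also: 0% = vehicle wells and -100% = peptide control; nearly all actives have a fitted effect of over 45% in size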
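AMA1 (3D7) with his tag at 25 nM final met compounds first, then biotinylated RON2 peptide at 25 nM; detection used donor plus acceptor beads, 10 µg/mL apiece, read by AlphaScreen after 30 min at room temperature.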
Pf growth 48h = Primary qHTS for delayed death inhibitors of the malarial parasite plastid, 48 hour incubation | P. falciparum luciferase growth in erythrocytes, 48 h | Potency, µM (titrated, usually from 28.7 µM), for inactives: at the top dose activity change, negative = inhibition, actives largely listed as inhibitors | 310,000 compounds, 5.9% hits; also: % is scaled to controls: 0 for no effect and ±100 for the full control effect
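Parasite viability was followed by luminescence of a genomically integrated firefly luciferase. Cultures held 0.1% parasitemia at 2% hematocrit (final), incubated under 5% CO2 at 37 C.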
* = called active by the depositor; i = inactive; ? = inconclusive; . = no result given; [ ] = remark or other dose. Shown are actives, neighbours in structure and some others; about 11% of the full set was active somewhere. Unless noted, calls follow the shape of the dose curve; as a rule, active = well fitted curve in the direction sought with a large enough effect; inconclusive = small, poorly fitted or top-dose-only effect, or another doubt; inactive = no such curve, though single readings can be large; an effect the other way counts as inactive or inconclusive. Potency is read from the fitted curve at half-maximal effect.

SMILES | NS1 function inh | Pf growth 96h | Sm TGR inh | AMA1 RON2 block | Pf growth 48h
CCn1c(N2CCN(CC(=O)c3c[nH]c4ccccc34)CC2)nc2c1c(=O)[nH]c(=O)n2C | -52% | 3% | 0% | 4% | ?
CCCCN1C(=N)C(CC)(CC)C(=O)NC1=O | 7% | 15µM* | -13% | 38% | 7%
CCCCOC(=O)C1=C(C)NC2=C(C(=O)CCC2)C1c1cc(OC)ccc1OC (stereo not given) | 2% | 13µM* | -2% | -9% | .
Cc1nn(Cc2cccc(C(=O)NC34CC5CC(CC(C5)C3)C4)c2)c(C)c1Br | -19% | 8.3µM* | -16% | -11% | 15µM*
COc1ccccc1CNc1nc(Oc2cccc(F)c2)c2sccc2n1 | . | . | . | -3% | .
Cc1cc(C)n2ncc(C(=O)NCc3cccnc3)c2n1 | -3% | 2.3µM* | 12% | 8% | 11%
CC(C)(C)N(CC#CCC1(O)c2ccccc2-c2ccccc21)CCO | 6% | 12µM* | -26% | 24% | ?
CCn1ncc([N+](=O)[O-])c1C(=O)Nc1ccc(C)c(C)c1 | -1% | ? | 0% | -2% | -14%
O=C1CC(N(CCc2ccccc2)C(=S)Nc2ccccc2)C(=O)N1c1ccc(Br)cc1 (stereo not given) | ? | ? | 4% | -19% | ?
CCN(CC)S(=O)(=O)c1ccc(S(=O)(=O)Nc2cc3c(cc2C(C)=O)OCO3)cc1 | 6% | 12µM* | -11% | 0% | ?
O=C(Nc1ccc2nc(-c3ccccc3)[nH]c2c1)c1ccco1 | -11% | -11% | 28µM* | 12% | ?
COc1ccc(C(=O)c2ccc(OC)c(OC)c2)cc1OC | -15% | 24% | 2% | -13% | -8%
Fc1ccc(Cn2nnnc2C(c2ccc(Cl)cc2)N2CC=C(c3ccc(F)cc3)CC2)cc1 (stereo not given) | -1% | 46% | 1% | -8% | 12µM*
O=C(CSc1nnc(-c2cc3ccccc3cc2O)n1Cc1ccco1)N1CCc2ccccc2C1 | 0% | 1.7µM* | ? | 62% | .
CCC(CC)c1nnc(NC(=O)Cc2c[nH]c3ccccc23)s1 | . | . | . | -7% | .
O=c1[nH]c(C2CCN(S(=O)(=O)c3ccc4c(c3)OCCO4)CC2)nc2c1nnn2Cc1ccc(F)cc1 | 25% | 7% | 3% | -1% | 1.5µM*
CCc1ccc(N2Cc3ccccc3C2)cc1 | 6% | ? | 18µM* | 0% | -88%
CCC(C(=O)Nc1cc(-c2cn3cccnc3n2)ccc1C)c1ccccc1 (stereo not given) | . | . | 3% | . | .
OC(CNCc1ccco1)Cn1c2ccc(Br)cc2c2cc(Br)ccc21 (stereo not given) | 7% | 0.29µM* | 0% | -1% | .
CC(C)C[C@H](NC(=O)c1nc[nH]c1C(=O)N[C@@H](CCCCNC(=O)OC(C)(C)C)C(=O)OC(C)(C)C)C(=O)OCc1ccccc1 | ? | 3.3µM* | 23% | 112% | ?
O=C(C1CC1)N1CCc2cc(Br)cc(S(=O)(=O)NC3CCCCC3)c21 | -37% | ? | -1% | -11% | 4.7µM*
Cc1cc(C)c(OCC(=O)N(Cc2ccc(N(C)C)cc2)C2CCS(=O)(=O)C2)c(C)c1 (stereo not given) | 0% | ? | -9% | -15% | ?
O=C(CCc1ccc(S(=O)(=O)N2CCOCC2)cc1)Nc1cc(Cl)ccc1N1CCOCC1 | 0% | -18% | 0% | -4% | 6.6µM*
CCOC(=O)N1CCC(NS(=O)(=O)c2cc3c(cc2Cl)NC(=O)CO3)CC1 | 6% | 0.21µM* | -16% | 0% | ?
Cc1cccc(OCc2nc(CC(=O)Nc3ccc(Cl)cc3)cs2)c1 | . | . | -3% | . | .
SMILES | NS1 function inh | Pf growth 96h | Sm TGR inh | AMA1 RON2 block | Pf growth 48h
CCOc1ccc(-n2c(C)cc(/C=N/Nc3nc(C)cc(=O)[nH]3)c2C)cc1 | 6% | ? | -11% | 53% | 1.7µM*
COc1ccccc1N1CCN(C(CNS(=O)(=O)c2cccs2)c2cccnc2)CC1 (stereo not given) | -7% | ? | ? | -15% | 10µM*
CCCn1c(NC(=O)c2cccc(S(=O)(=O)N3CCCC3)c2)nc2ccccc21 | -33% | 9.3µM* | 4% | 33% | ?
COC(=O)c1ccc(Oc2nc(C)cc(Oc3ccccc3)n2)cc1 | -35% | 8% | -10% | -15% | ?
COc1ccc(C(=O)Nc2cc3c(cc2N2CCOCC2)n(C)c(=O)n3C)cc1OC | -2% | ? | 1% | 14% | ?
CCN1C(=O)CC(c2ccco2)Sc2ccccc21 (stereo not given) | 18% | . | 25µM* | -2% | -5%
COC(=O)c1cnn2c3c(c(C)nc12)CCCC3 | 4% | 0.93µM* | 6% | 0% | 37%
S=C(NCCCn1ccnc1)Nc1ccc(Cl)cc1Cl | 11% | 159% | 32µM* | -6% | ?
CC(=O)Nc1ccc(C)cc1-c1nc2ccccc2n(CC(=O)Nc2cc(Cl)ccc2C)c1=O | . | . | -2% | . | .
O=C(Cc1cc(=O)[nH]c(=O)[nH]1)N1CCC(Cc2ccccc2)CC1 | -81% | -9% | -3% | 10% | -6%
Nc1ncnc(Nc2c(F)cccc2F)n1 | -1% | 11% | -11% | -19% | 56%
O=C(CN1N=C(c2ccccc2)CCC1=O)NCc1ccco1 | -1% | i | 7% | . | 17%
Cc1cc(Cl)ccc1OCCCC(=O)NNC(=O)c1ccccc1O | . | 30% | 6% | 34% | -16%
NC(=O)C1CCN(c2nc(-c3cccc4ccccc34)cs2)CC1 | . | -5% | . | . | ?
COc1ccccc1CNC(=O)C(=O)NCCC1CCCCN1S(=O)(=O)c1cccs1 (stereo not given) | . | 12µM* | -5% | -17% | ?
COc1ccnc(CSC(N)=Nc2cccc(C(F)(F)F)c2)c1 | -45% | ? | 0% | -18% | ?
C/C(=N\NC(=O)c1ccccc1OCCOc1ccccc1)c1ccccc1F | . | ? | -2% | 8% | 12µM*
Cc1ccc(NS(=O)(=O)c2cccc3nsnc23)cc1C | 1% | 4.1µM* | -2% | -12% | 0%
CC(=O)N1c2ccc(S(=O)(=O)N3CCC(C(=O)Nc4ncccc4C)CC3)cc2CC1C (stereo not given) | -4% | ? | 1% | 18% | 4%
